The record followed here is article PMC4552634, “A New Set of Chemical Starting Points with Plasmodium falciparum Transmission-Blocking Potential for Antimalarial Drug Discovery” (PLoS ONE, 2015).

Hit rate of the full screen: of about 13,000 compounds, about 3,200 (25%) showed an effect of 50% or more. The list shows a part of the results.

This assay deals with P. falciparum stage V gametocytes. Also noted: BacTiter-Glo ATP luminescence viability of purified stage V gametocytes in 384-well plates, per cent inhibition versus DMSO. To be noted: 48 h, 5 µM; inhibitor.
Broadly, the % Inhibition is the relative decrease from the control value, in per cent. For the compound `O=C(/C=C/c1ccc(Cl)c(Cl)c1)NC1CCN(Cc2ccc(O)cc2)C1` (stereo not shown) [TCMDC-141739], the “% Inhibition” value was 26.39%. In the case of `O=C1CSc2ccc(CNC3CCN(CCc4c(Cl)cnc5ccc(F)cc45)CC3)nc2N1` [TCMDC-141960], the “% Inhibition” value came to 55.74%. With `Cc1cccc(N2C(N)=NC(N)=NC2(C)C)c1C` [TCMDC-137926], the “% Inhibition” value was 11.29%. Under `CC1CN(S(=O)(=O)c2ccc(NC(=O)c3cc(-c4ccccc4O)n[nH]3)cc2)CC(C)O1` (stereo not shown) [TCMDC-125195] stands 7.357%. Under `CN1CCN(CCCN(Cc2ccc(-c3ccc(CNC4CCCC4)cc3)cc2)C(=O)CCC2CCCC2)CC1` [TCMDC-140560] stands 99.06%; under `Oc1ccc(Cl)cc1CN1CCC(CCOC(c2ccccc2)c2ccc(Cl)cc2)CC1` (stereo not drawn) [TCMDC-136035], 13.31%. In the case of `Cc1nc(-c2nc(N3CCC(C(N)=O)CC3)ncc2-c2ccsc2)sc1C` [TCMDC-125362], the “% Inhibition” value is given as 25.42%. To `CCCc1cc(Cc2cnc(N)nc2N)cc(CCC)c1OCCCCC(=O)OC` [TCMDC-137290] belongs -38.14%.

For `O=C(OCc1ccccc1)N1CCc2c([nH]c3ccccc23)C1CCC(F)(F)F` (stereo not shown) [TCMDC-134555], the “% Inhibition” value came to -59.21%. For the compound `CN(C)Cc1ccc(-c2cc3c(-c4ccc(CN(C)C)cc4)ccnc3[nH]2)cc1` [TCMDC-132409], the “% Inhibition” value was 78.19%. `CCCN=CNc1cc(-c2csc(N=C(N)N)n2)cc([N+](=O)[O-])c1` [TCMDC-137246]: the “% Inhibition” value is -47.16%.

As for `CN(C)c1ccc(N2C(N)=NC(N)=NC23CCCC3)cc1` [TCMDC-123607], the “% Inhibition” value is recorded as 9.069%. As for `Cc1ccc(C(C#N)c2ccc3c(C(F)(F)F)cc(C(F)(F)F)nc3n2)cc1` (stereo not shown) [TCMDC-123762], the “% Inhibition” value worked out at -33.32%. In the case of `CC(C)NCc1ccc(-c2cccc(NC(=O)c3ccc(F)cc3)c2)cc1` [TCMDC-132635], the “% Inhibition” value was 20.54%. As for `Cc1ccc(NC(=O)Nc2ccc(Cl)cc2)cc1-c1ccc(C(=O)Nc2ccncc2)cc1` [TCMDC-133702], the “% Inhibition” value is -59.17%.

As to `CCOC(=O)c1c(CN(CC)CC)n(-c2ccccc2)c2cc(Br)c(O)cc12` [TCMDC-125679], the “% Inhibition” value is -14.42%. Regarding `CC(NC(=O)c1ccc(O)c(-c2ccc(Cl)c(Cl)c2)c1)C(=O)NCCN1CCCCC1` (stereo not drawn) [TCMDC-140857], the “% Inhibition” value is recorded as 27.12%.

In the case of `CCN1CCN(CCCCNc2c3ccccc3nc3ccccc23)CC1` [TCMDC-137570], the “% Inhibition” value is on record as 80.96%. `CCc1cc(NC2CCN(C)CC2)nc(Nc2cccc(OC)c2)n1` [TCMDC-134002]: the “% Inhibition” value was found to be 40.04%.
